Pf growth 96h: Primary qHTS for delayed death inhibitors of the malarial parasite plastid, 96 hour incubation. P. falciparum luciferase reporter growth, 96 h. 320,000 tested, 6.9% active. Potency, µM (doses to about 28.7 µM), inactives show at the highest dose activity change, negative = inhibition, actives largely listed as inhibitors
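Erythrocytes infected with luciferase-expressing P. falciparum were dispensed at 2% hematocrit and 0.05% parasitemia (final), then incubated with compounds 96 hours at 37 C in 5% CO2. Luminescence after detection reagent addition reported growth.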
HCV inh: qHTS Assay for Inhibitors of Hepatitis C Virus (HCV); Potency, µM (titrated, usually from 41.8 µM), for inactives: top-dose activity change, negative = inhibition, usual class: inhibitors; Huh7.5.1 HCVcc-Cre infection, luciferase reporter, 44 h; 340,000 tested, 3.4% active
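Cells seeded at 1,000/well and cultured 4 h, then compounds added followed by HCVcc-Cre virus (~0.5 moi). After 44 h further culture, luciferase substrate was added, plates held 15 min at room temperature, and luminescence read for 15 sec.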
Pf growth 48h: Primary qHTS for delayed death inhibitors of the malarial parasite plastid, 48 hour incubation; Potency, µM (series often up to 28.7 µM), inactives show top-dose activity change, negative = inhibition, most hits filed as inhibitors; AID 504832, 2011; P. falciparum luciferase growth in erythrocytes, 48 h; 310,000 tested, 5.9% active
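Compounds are pin-transferred into medium, infected erythrocytes (2% hematocrit, 0.1% parasitemia final) are added, and plates sit one parasite generation at 37 C in 5% CO2. Detection reagent is then added and luminescence measured.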
AMA1-RON2 inh: qHTS for Inhibitors of AMA1-RON; Towards Development of Antimalarial Drug Lead: Primary Screen. Plasmodium falciparum AMA1 (3D7) - RON2 peptide interaction. AlphaScreen AMA1-biotinylated RON2 peptide binding. Potency, µM (series often up to 58.2 µM), inactives show at the top dose activity change, negative = inhibition, hits mostly inhibitors. 360,000 tested, 0.2% active. AID 720542, 2013;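 further: 0% = vehicle wells and -100% = peptide control; nearly all actives have a fitted effect of over 45% in size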
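AMA1 (3D7) with his tag at 25 nM final met compounds first, then biotinylated RON2 peptide at 25 nM; detection used donor plus acceptor beads, 10 µg/mL apiece, read by AlphaScreen after 30 min at room temperature.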
An asterisk follows results filed as active; ? = inconclusive; / = no result given; ! = a repeat was not active; [ ] = remark or other dose. Rows were chosen to be rich in hits. Some 11% of all compounds tested hit in one or more screens of this group. The call rests on the fitted dose curve; in most records, active means well fitted curve in the direction sought with a large enough effect; inconclusive means small, poorly fitted or top-dose-only effect, or another doubt; inactive means no such curve, though single readings can be large; an effect the other way counts as inactive or inconclusive. Unless noted, on the % scale 0 is the no-effect control and ±100 the full control effect; potency means the concentration at half of the fitted maximal effect.

SMILES	Pf growth 96h	HCV inh	Pf growth 48h	AMA1-RON2 inh
CCN1CCN(CC(=O)N2N=C(c3cccs3)CC2c2ccc(C)cc2)C(=O)C1=O (centres undefined)	?	6%	-14%	4%
Cc1ccc(C(=O)NC(=S)Nc2cccc3nsnc23)cc1	-17%	7%	?	6%
Cc1ccc(OC(=O)c2cccnc2)cc1	12µM*	19%	-2%	-6%
Cc1ccc(-n2nc(C)c3c(-c4cccs4)c(C#N)c(N)nc32)cc1	?	5%	?	4%
Cc1[nH]c2ccccc2c1C(c1ccccn1)c1c(C)[nH]c2ccccc12	/	-16%	9.3µM*	-4%
Cc1ccc(C(=O)O/N=C(\N)Cc2cccs2)cc1[N+](=O)[O-]	10µM*	16%	69%	-4%
CN(Cc1ccccc1)CC(O)COc1ccc(CNCc2nccn2C)cc1 (centres undefined)	6%	?	?	40%
Cn1c(CN2CCCC(C(=O)c3ccc4c(c3)OCO4)C2)nc2ccccc21 (centres undefined)	9.3µM*	-17%	?	47%
CCCc1cc(NCCCn2ccnc2)n2nc(C)c(-c3ccccc3)c2n1	0.41µM*	-36%	?	-11%
Cc1cccc(C(C)C)c1NC(=O)c1cccnc1	12µM*	2%	15%	-15%
O=C(Nc1ccc(S(=O)(=O)C(F)F)cc1)c1ccc2c(=O)n3c(nc2c1)CCC3	?	?	?	0%
CN(CC(=O)Nc1ccc(Cl)cc1)C(=O)Cc1c(F)cccc1Cl	12µM*	-26%	-17%	-3%
CCC1CCCCN1Cc1nc2c(c(=O)n(C)c(=O)n2C)n1Cc1ccccc1 (centres undefined)	7.4µM*	-25%	?	-2%
COc1ccc(C(=O)NCCCN2CCN(CCCNC(=O)c3ccc(OC)c(OC)c3)CC2)cc1OC	-12%	4%	15%	-2%
O=c1ccn([C@@H]2O[C@H](CNCC3=Cc4cc(O)ccc4OC3)[C@@H](O)[C@H]2O)c(=O)[nH]1	/	4%	/	7%
COc1ccc2[nH]c(C)c(C(=O)CN3CCN(C/C=C/c4ccccc4)CC3)c2c1	8.3µM*	?	?	-11%
N#Cc1ccc(C23OCCN2CCn2nc4ccccc4c23)cc1 (centres undefined)	/	4µM*	/	22%
c1cc2c3c(cccc3c1)NC1(CCC3(CC1)Nc1cccc4cccc(c14)N3)N2	6.6µM*	?	9.3µM*	?
O=C(c1cc2ccccc2oc1=O)N(Cc1ccccc1)Cc1ccc2c(c1)OCO2	0%	?	-14%	-14%
FC(F)C(F)(F)Oc1cccc(Nc2nccn3c(-c4cccc5ccccc45)cnc23)c1	/	/	/	38%
CCCc1nc2ccccc2c(=O)n1/N=C/c1ccccc1O	/	?	12µM*	52%
Cc1c(C(=O)OCC2CCCO2)[nH]c2c1C(=O)CC(c1ccco1)C2 (centres undefined)	/	?	?	-13%
CC(C)c1ccc(NC(=O)c2ccc(NC3=NC4CS(=O)(=O)CC4S3)cc2)cc1 (centres undefined)	28%	-18%	-10%	70%
CCN(CC(=O)Nc1ccc(C(C)=O)cc1)CC(=O)Nc1cccc(OC)c1	1%	?	-5%	40%
Cc1ccc(NC(=O)Cc2ccc(Cl)c(Cl)c2)cc1S(=O)(=O)N(C)C	-77%	?	5%	12%
SMILES	Pf growth 96h	HCV inh	Pf growth 48h	AMA1-RON2 inh
COc1ccc(CN2CCCC(N3CCN(c4cccc(Cl)c4)CC3)C2)cc1OC (centres undefined)	9.3µM*	-13%	?	-13%
O=C(CN(CC1CCCO1)C(=O)CNS(=O)(=O)c1ccc(Cl)cc1)NCc1ccco1 (centres undefined)	?	-10%	14%	-7%
CN1CCN(CC(=O)N2c3ccccc3C(=O)Nc3cccnc32)CC1	15µM*!	2%[8.37 µM]	-1%	/
CCOC(=O)c1nc2cc3n(c(CC(C)C)c-2c1C)CC(C)=C3C	3.3µM*	-27%	1.2µM*	3%
Cc1c(C(=O)Nc2ccc(OC(F)(F)F)cc2)sc2nc3n(c(=O)c12)CCC3	-12%	-18%	-9%	6%
CCOC(=O)N1CCN(S(=O)(=O)c2cc([N+](=O)[O-])c(C)cc2C)CC1	12%	15%	0%	-7%
